# Measured values reported in PubChem BioAssay AID743060 (The Scripps Research Institute Molecular Screening Center, 2013).
# “And” between values parts separate entries of the source, which are not always exact repeats. Identical values can stand only once.
# Assay: T. brucei methionyl-tRNA synthetase enzyme inhibition – biochemical, radioactivity, round 1, late-stage follow-up (AID 743060)
# Conditions: purified enzyme, radiolabel aminoacylation, scintillation, 2 h; at 1 µM; stronger effect = higher value
row,SMILES,inhibition
1,COc1ccc(CNC(=O)CSc2nnc3c(n2)[nH]c2ccc(F)cc23)cc1,47.5%
2,CCN(CC)C(=O)C(=O)c1cn(CC(=O)N(CC)c2ccccc2)c2ccccc12,-3.75%
3,O=C(Cn1cc(C(=O)c2ccco2)c2ccccc21)Nc1cccc(C(F)(F)F)c1,45.2%
4,CCN(CC)C(=O)C(=O)c1cn(CC(=O)Nc2cccc(C(F)(F)F)c2)c2ccccc12,95.4%
5,Cc1ccc(NC(=O)CN(C)C(=O)CCSc2ccc(F)cc2)cc1,-1.05%
6,CCN(CC)C(=O)C(=O)c1cn(CC(=O)Nc2cccc(OC)c2)c2ccccc12,41.4%
7,O=C(NCCc1nc2ccccc2[nH]1)c1c(F)cccc1F,2.62%
8,COc1ccc(CCN(C(=O)c2cccc(F)c2)C2CC(=O)N(c3ccc(Br)cc3)C2=O)cc1 (stereo not given),-5.29%
9,CCO[C@@H]1OC(C(=O)NCc2nc3ccccc3[nH]2)=C[C@H](c2ccc(Br)cc2)[C@H]1CCCO,6.72%
10,COc1ccc(OCC(O)CNC(=O)Nc2ccc(Cl)cc2)cc1 (stereo not given),28.9%
11,O=C(Cn1cc(C(=O)COc2ccccc2)c2ccccc21)Nc1cccc(C(F)(F)F)c1,-5.73%
12,O=C(NCc1nc2ccccc2[nH]1)C1=C[C@@H](c2csc3ccccc23)C[C@@H](OCCCCO)O1,20.6%
13,O=C(Nc1ccc(F)c(Cl)c1)C1CC(=O)n2c(nc3ccccc32)N1 (stereo not given),44.9% and 55.3%
14,O=C(NNC(=O)c1cc(-c2ccc(Cl)c(Cl)c2)nc2ccccc12)Nc1ccccc1,59.7%
15,CC1Cc2ccccc2N1C(=O)Cn1cc(C(=O)C(=O)N2CCOCC2)c2ccccc21 (stereo not given),-6.83%
16,O=C(CC=NOCc1ccc([N+](=O)[O-])cc1)Nc1ccc(Cl)cc1,28.6%
17,O=C(Cn1cc(C(=O)C(=O)N2CCOCC2)c2ccccc21)Nc1cccc(C(F)(F)F)c1,87.5%
18,Cc1ccc(CNC(=O)CSc2nnc3c(n2)[nH]c2ccc(C)cc23)cc1,76.3%

row,SMILES,inhibition
1,O=C1CC(NCCc2ccccc2)C(=O)N1c1ccc(Br)cc1 (stereo not given),-6.51%
2,COc1ccccc1NC(=O)Cn1cc(C(=O)C(=O)N2CCOCC2)c2ccccc21,-14.4%
3,Cc1ccc(C(=O)NCCc2nc3ccccc3[nH]2)cc1C,-10.8%
4,O=C(NCc1nc2ccccc2[nH]1)C1=C[C@@H](c2ccc(Br)cc2)C[C@@H](OCCCCO)O1,84.2%
5,Cc1cccc(C(=O)NCCc2nc3ccccc3n2CCOc2ccccc2)c1,1.66%
6,O=C(Cn1cnc2ccccc21)Nc1cccc([N+](=O)[O-])c1,44.9%
7,O=C(CSc1nnc2c(n1)[nH]c1ccc(Br)cc12)NCc1ccccc1,79.8%
8,O=C(NCc1nc2ccccc2[nH]1)C1=C[C@H](c2ccccc2)C[C@H](OCc2ccc(CO)cc2)O1,7.32%
9,O=C(NCc1nc2ccccc2[nH]1)C1=C[C@@H](C2CC2)C[C@@H](OCc2ccc(CO)cc2)O1,52.8%
10,COCCc1nc2ccc(C(=O)NCCc3nc4ccc(OC)cc4[nH]3)cc2o1,-1.44%
11,O=C(CSC1CC(=O)N(c2cccc(Cl)c2)C1=O)Nc1ccc(Br)cc1 (stereo not given),23.7%
12,O=C(CCC(=O)Nc1cccc([N+](=O)[O-])c1)NN=Cc1cccs1,6.25%
13,CCN(CCc1nc2ccc(C)cc2[nH]1)C(=O)c1ccc2ncccc2c1,-4.55%
14,CCOC(=O)N1CCC(Nc2c(Nc3ccc(F)cc3)c(=O)c2=O)CC1,28.4%
15,Cc1ccc(C(=O)NCCc2nc3ccccc3[nH]2)cc1[N+](=O)[O-],35.7%
16,COc1ccc(NC(=O)CSc2nnc3c4cc(C)ccc4n(C)c3n2)cc1,-3.06%
17,O=C(CC=NOCc1ccc([N+](=O)[O-])cc1)Nc1ccc(Br)cc1,32.2%
